This note sets out measurements from PubChem BioAssay (EPA / NIEHS).

Records with an inconclusive call do not appear. Active and inactive are the calls of the source. The calls were made as follows, unless noted: active = hit-call score of the fitted dose curve at least 0.9, where 1 is the maximum; inconclusive = response in the unintended direction; inactive = score below 0.9.

For orientation: AC50 means the concentration at which the activity in the assay is half-maximal.

Read-out in test [1]: TIMP1, TIMP1 (gene 7076)
Nature of the test: LTEA_HepaRG_TIMP1: Life Technologies and Expression Analysis (LTEA) Assay for TIMP1 using HepaRG (AID 2283534; active = hit-call score of the fitted dose curve at least 0.9, where 1 is the maximum; inactive = score below 0.9). Conditions: mRNA level, 48 h; actives raise or lower the signal. In short, it runs like this: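 Bidirectional change in TIMP1 transcript versus 0.5% DMSO, measured by TaqMan qRT-PCR with three housekeeping genes for normalization. HepaRG human liver cells dosed 48 h in duplicate, top concentration 100 uM with half-log dilutions.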

Read-out in test [2]: Tumor necrosis factor receptor 1 (TNFRSF1A), TNFRSF1A (gene 7132)
Nature of the test: LTEA_HepaRG_TNFRSF1A: Life Technologies and Expression Analysis (LTEA) Assay for Tumor necrosis factor receptor 1 (TNFRSF1A) using HepaRG (AID 2283535; active = hit-call score of the fitted dose curve at least 0.9, where 1 is the maximum; inactive = score below 0.9). The following applies: mRNA level, 48 h; actives raise or lower the signal. In short, it runs like this: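 mRNA measured by qRT-PCR (TaqMan, Fluidigm arrays) against ACTB/GAPDH/POLR2A housekeepers after 48 h chemical exposure of HepaRG cells. Top concentration 100 uM, half-log 8-point series, duplicates; vehicle 0.5% DMSO, both fit directions.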

Read-out in test [3]: Thyroid Hormone Responsive (THRSP), THRSP (gene 7069)
Nature of the test: LTEA_HepaRG_THRSP: Life Technologies and Expression Analysis (LTEA) Assay for Thyroid Hormone Responsive (THRSP) using HepaRG (AID 2283536; active = hit-call score of the fitted dose curve at least 0.9, where 1 is the maximum; inactive = score below 0.9). The following applies: mRNA level, 48 h; actives raise or lower the signal. An outline of the steps:
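Differentiated human HepaRG cells were exposed in duplicate for 48 h in serum-free induction medium to eight concentrations (top 100 uM, half-log steps, 0.5% DMSO). Expression was quantified by TaqMan qRT-PCR, normalized to ACTB, GAPDH and POLR2A, with bidirectional fitting against DMSO.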

Read-out in test [4]: UDP glucuronosyltransferase (UGT1A1), UGT1A1 (gene 54658)
Nature of the test: LTEA_HepaRG_UGT1A1: Life Technologies and Expression Analysis (LTEA) Assay for UDP glucuronosyltransferase (UGT1A1) using HepaRG (AID 2283538; active = hit-call score of the fitted dose curve at least 0.9, where 1 is the maximum; inactive = score below 0.9). The following applies: mRNA level, 48 h; actives raise or lower the signal. In short, it runs like this: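 Differentiated human HepaRG cells in serum-free induction medium were exposed in duplicate for 48 h to eight half-log concentrations up to 100 uM in 0.5% DMSO. UGT1A1 mRNA was quantified by TaqMan qRT-PCR, normalized to ACTB, GAPDH and POLR2A, and fitted bidirectionally against DMSO.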

Read-out in test [5]: UDP glucuronosyltransferase (UGT1A6), UGT1A6 (gene 54578)
Nature of the test: LTEA_HepaRG_UGT1A6: Life Technologies and Expression Analysis (LTEA) Assay for UDP glucuronosyltransferase (UGT1A6) using HepaRG (AID 2283539; active = hit-call score of the fitted dose curve at least 0.9, where 1 is the maximum; inactive = score below 0.9). Conditions: mRNA level, 48 h; actives raise or lower the signal. In short, it runs like this: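 Expression was quantified by TaqMan qRT-PCR on Fluidigm arrays with ACTB/GAPDH/POLR2A normalization and bidirectional fitting against 0.5% DMSO. HepaRG cells (~100,000/well) were treated in duplicate for 48 h at eight half-log concentrations up to 100 uM in serum-free induction medium.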

Read-out in test [6]: X-box binding protein 1 (XBP1), XBP1 (gene 7494)
Nature of the test: LTEA_HepaRG_XBP1: Life Technologies and Expression Analysis (LTEA) Assay for X-box binding protein 1 (XBP1) using HepaRG (AID 2283540; active = hit-call score of the fitted dose curve at least 0.9, where 1 is the maximum; inactive = score below 0.9). Conditions: mRNA level, 48 h; actives raise or lower the signal. In short, it runs like this: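 XBP1 transcript by qRT-PCR (housekeeping-normalized: ACTB, GAPDH, POLR2A) after 48 h chemical treatment of HepaRG cells, 8-point half-log series topping at 100 uM, vehicle 0.5% DMSO. Gain and loss of signal fitted relative to DMSO.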

The nature of test [7]: LTEA_HepaRG_LDH_cytotoxicity: Cytotoxicity Assessment in the Life Technologies and Expression Analysis (LTEA) Assay (AID 2283563). An outline of the steps:
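LDH release into culture medium read after 48 h chemical treatment of HepaRG cells. Duplicate wells, eight-point half-log series topping at 100 uM, 0.5% DMSO vehicle and baseline.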

Test [8] can be described thus: Tanguay_ZF_120hpf_MORT_legacy: (Legacy) Oregon State University Tanguay Lab 120 Hour Post-fertilization zebrafish Assay for Mortality (AID 2283633).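 As to AC50: fitted as increase in binary mortality versus DMSO negative control.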 In short, it runs like this:
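Static waterborne exposure from 6 to 120 hpf at 28C of single dechorionated wild-type (5D) embryos per well, 0.64% DMSO final. Death recorded present/absent by brightfield at 24 and 120 hpf.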

Test [9] can be described thus: Tanguay_ZF_120hpf_YSE_legacy: (Legacy) Oregon State University Tanguay Lab 120 Hour Post-fertilization zebrafish Assay for Yolk Sac Edema (AID 2283634).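 As to AC50: actives raise the incidence of yolk sac edema above the DMSO baseline.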 An outline of the steps:
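Presence or absence of yolk sac edema was recorded at 120 hpf in surviving larvae. These were wild-type Tropical 5D embryos, chorion removed at 4 hpf, held in static exposure at 28C from 6 hpf with 0.64% DMSO vehicle.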

Test [10] in a line: Tanguay_ZF_120hpf_AXIS_legacy: (Legacy) Oregon State University Tanguay Lab 120 Hour Post-fertilization zebrafish Assay for Body Axis Malformation (AID 2283635).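 As to AC50: potency for an increased fraction of larvae scored with body axis malformation.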 An outline of the steps: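 Binary scoring of axis defects at 120 hpf under brightfield, fitted positive versus DMSO. Tropical 5D embryos, chorion removed by pronase at 4 hpf, were singly exposed in sealed, dark plates at 28C from 6 hpf; DMSO 0.64% final.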

Read-out in test [11]: Cellular tumor antigen p53 (Homo sapiens) (UniProt P04637)
Nature of the test: LTEA_HepaRG_TP53: Life Technologies and Expression Analysis (LTEA) Assay for Tumor Protein P53 (TP53) using HepaRG (AID 2283537; active = hit-call score of the fitted dose curve at least 0.9, where 1 is the maximum; inactive = score below 0.9). Conditions: mRNA level, 48 h; actives raise or lower the signal. In short, it runs like this:
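Differentiated HepaRG cells in serum-free induction medium exposed 48 h in duplicate to 8 half-log concentrations, top 100 uM, 0.5% DMSO. TP53 mRNA by TaqMan qRT-PCR (Fluidigm), normalized to ACTB, GAPDH, POLR2A; fitted bidirectionally versus DMSO.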

A short description of test [12]: TOX21_p53_BLA_p2_viability: Viability Assessment in the Tox21 HCT-116 p53 Agonism Beta-lactamase Assay, Phase 2 (AID 2283591).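 Also: compound exposure lasted 16 h at 37 °C; actives lower the ATP signal meaning cytotoxicity.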 In short, it runs like this:
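HCT-116 p53-bla cells (4000/well) rested 5 h at 37C, then received compounds in DMSO (217-fold dilution) for 16 h at 37C, 5% CO2. After the CCF4 read, CellTiter-Glo was added; ATP luminescence was read after 30 min at room temperature.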

Test [13] addresses Cellular tumor antigen p53 (Homo sapiens) (UniProt P04637). Nature of the test: TOX21_p53_BLA_p2_ratio: Tox21 HCT-116 p53 Agonism Beta-lactamase Assay, Ratio, Phase 2 (AID 2283592). An outline of the steps: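 Gain-of-signal p53 agonism was scored from the beta-lactamase FRET ratio (460/530 nm, 405 nm excitation) in HCT116 cells treated 16 h at 37C, 5% CO2, with DMSO serving as negative control and baseline.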

For test [14] the target is unchanged. Nature of the test: TOX21_p53_BLA_p3_ratio: Tox21 HCT-116 p53 Agonism Beta-lactamase Assay, Ratio, Phase 3 (AID 2283596). An outline of the steps:
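HCT116 p53-bla cells (4000/well) given compound in DMSO (217-fold dilution) after 5 h, incubated 16 h at 37C. CCF4-AM substrate 2 h at room temperature; 460/530 nm emission ratio, gain fitted against DMSO.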

The nature of test [15]: TOX21_p53_BLA_p4_viability: Viability Assessment in the Tox21 HCT-116 p53 Agonism Beta-lactamase Assay, Phase 4 (AID 2283597).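 Also: hits lower the luminescence signal meaning cytotoxicity.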 In short, it runs like this:
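Following a 16 h exposure at 37C, the treated HCT116 wells were first read for the FRET ratio. They were then lysed with CellTiter-Glo, and ATP luminescence was recorded after 30 min at room temperature.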

Test [16] addresses Cellular tumor antigen p53 (Homo sapiens) (UniProt P04637). Nature of the test: TOX21_p53_BLA_p5_ratio: Tox21 HCT-116 p53 Agonism Beta-lactamase Assay, Ratio, Phase 5 (AID 2283599). In short, it runs like this:
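HCT-116 cells carrying a p53-inducible beta-lactamase reporter were seeded at 4000 cells/well and dosed after 5 h with compound in DMSO (217-fold dilution). After 16 h at 37C, CCF4-AM substrate was added for 2 h, and the 460/530 nm emission ratio was scored as gain-of-signal versus DMSO.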

Test [17] in a line: TOX21_p53_BLA_p5_viability: Viability Assessment in the Tox21 HCT-116 p53 Agonism Beta-lactamase Assay, Phase 5 (AID 2283600). In short, it runs like this: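 After the 460/530 nm beta-lactamase measurement, the wells received an ATP-detection luciferase reagent; signal was read 30 min later at RT. Compound treatment lasted 16 h on cells pre-incubated 5 h post-seeding.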
The target of test [18] is Cellular tumor antigen p53 (Homo sapiens) (UniProt P04637). Nature of the test: TOX21_p53_BLA_p4_ratio: Tox21 HCT-116 p53 Agonism Beta-lactamase Assay, Ratio, Phase 4 (AID 2283601). In short, it runs like this: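 HCT116 cells carrying an inducible beta-lactamase reporter were plated at 4000 cells/well, rested 5 h, then exposed to compounds in DMSO (217-fold dilution) for 16 h at 37C. CCF4-AM substrate was loaded 2 h at room temperature; 460/530 nm emission ratio scored gain-of-signal versus DMSO.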
Sequence of Cellular tumor antigen p53 (Homo sapiens) (P04637 whole entry, looked up): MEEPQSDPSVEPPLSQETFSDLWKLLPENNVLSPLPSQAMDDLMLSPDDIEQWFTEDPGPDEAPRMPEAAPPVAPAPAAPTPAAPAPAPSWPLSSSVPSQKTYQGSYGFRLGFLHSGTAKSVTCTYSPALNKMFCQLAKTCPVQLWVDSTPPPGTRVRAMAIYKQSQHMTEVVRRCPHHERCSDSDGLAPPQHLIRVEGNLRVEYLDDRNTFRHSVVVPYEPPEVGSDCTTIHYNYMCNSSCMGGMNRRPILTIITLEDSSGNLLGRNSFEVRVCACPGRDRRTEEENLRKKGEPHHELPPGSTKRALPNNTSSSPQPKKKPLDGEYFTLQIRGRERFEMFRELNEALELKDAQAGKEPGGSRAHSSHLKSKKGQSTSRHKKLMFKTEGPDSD

Test [19] is described as follows: TOX21_p53_BLA_p3_viability: Viability Assessment in the Tox21 HCT-116 p53 Agonism Beta-lactamase Assay, Phase 3 (AID 2283593).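 Also: cells exposed to compound for 16 h before reading.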 In short, it runs like this:
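HCT-116 cells (4000/well) rested 5 h at 37C, then got DMSO compounds by pin tool (217-fold dilution) for 16 h at 37C, 5% CO2. After the bla read, CellTiter-Glo was added and luminescence read at 30 min, room temperature.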

A short description of test [20]: ATG_XTT_Cytotoxicity: Cytotoxicity Assessment in the Attagene TRANS-FACTORIAL HepG2 Assay (AID 2283584). An outline of the steps: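 Viability endpoint from XTT after 24 h chemical exposure of reporter-transfected human HepG2 liver cells; signal loss fitted relative to DMSO negative control.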

For the compound `CCCCOCCOCCOCc1cc2c(cc1CCC)OCO2`, the compound was called inactive in test [1], in [2], in [5], in test [6] and in [7]. Further, the AC50 in test [3] is 10.7 µM (active); in test [4] it was 3.72 µM (active); in test [8] it was 5.13 µM (active); in [9], 28.3 µM (active); in test [10], 25.5 µM (active).
For `CCCCCCC(C)OC(=O)COc1nc(F)c(Cl)c(N)c1Cl` (stereo not given), the outcome in [1], in [2], in [3], in [11], in test [4] and in [5] was inactive. Also, the outcome in test [6], in test [7], in [14], in test [16], in test [17] and in test [8] was inactive. Besides, the result in [9] and in test [10] was inactive. In addition, the AC50 in test [12] was 70.8 µM (active); in [13] it was 82.3 µM (active); in [15], 76.9 µM (active); in [18] it was 87.2 µM (active).
As to `CCCCCOC(=O)COc1cc(N2C(=O)C3=C(CCCC3)C2=O)c(F)cc1Cl`, the outcome in test [1], in [2], in [3], in test [4], in [5] and in [6] was inactive. Also, the outcome in [7], in test [8], in test [9] and in test [10] was inactive.
Take `CCCN(CCC)C(=O)SCC`: the compound was classed as inactive in [1], in test [2], in [3], in test [11], in test [4] and in test [5]. Further, the call in [6], in test [7], in test [13], in test [19], in test [14] and in test [15] was inactive. The result in test [17], in test [18], in test [8], in test [9] and in test [10] was inactive.
`CCCCOC(=O)C(C)Oc1ccc(Oc2ccc(C(F)(F)F)cn2)cc1` (stereo not given): the result in test [1], in test [2], in test [3], in [11], in [4] and in test [5] was inactive. The result in test [6], in test [7], in test [12], in test [19], in test [14] and in test [15] was inactive. Moreover, the outcome in [16], in [17], in test [18], in test [8], in [9] and in test [10] was inactive.
Take `CCOC(=O)C(C)Oc1ccc(Oc2cnc3cc(Cl)ccc3n2)cc1` (stereo not given): the outcome in test [1], in [2], in test [3], in test [4], in test [5] and in [6] was inactive. The compound was called inactive in [7], in [8], in [9] and in [10].
Regarding `c1ccc2[nH]c(-c3cscn3)nc2c1`, the compound was classed as inactive in test [1], in test [2], in test [3], in [5], in test [6] and in test [7]. Further, the outcome in [20], in test [8], in test [9] and in test [10] was inactive. In addition, the AC50 in test [4] is 25.8 µM (active).
Consider `CCN(CC)C(=O)c1cccc(C)c1`, for which the call in test [1], in test [2], in [3], in [5], in [6] and in test [7] was inactive. Besides, the outcome in [20], in test [8], in test [9] and in test [10] was inactive. Moreover, in test [4], the AC50 was 16.5 µM (active).
